About 83,000 compounds went through this panel and 20% of them were active in at least one assay; those are over-represented in the sample as a whole.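 48-hour exposure, single concentration, 96-well plates; percent growth endpoint where 0 means no net growth. Active: below 10.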 Unmarked numbers belong to inactive results. Activity calls are given as the source filed them.
tested on: MCF7 breast; test: NCI-60 one-dose screen, 48 h (100 = growth as untreated, 0 = no growth, -100 = all killed); conditions: 10 µM unless noted

Point of comparison: `CCN(C(=O)CN1C(=O)/C(=C/c2ccco2)SC1=S)C1CCS(=O)(=O)C1` (configuration not stated), growth 91.8%. Against it:
- CN(C)CCCc1ccc(Nc2cnn(C)c(=O)c2Cl)cc1 — lower, 80.8%

`CC[C@@]12CC(C(=O)OC)=C3Nc4cc5c(cc4[C@@]34CCN(C[C@H]3O[C@H]31)[C@@H]24)[C@@H]1[C@H](O5)[C@@H](O)[C@@]2(CC)CC(C(=O)OC)=C3Nc4cc(O)ccc4[C@@]34CCN1[C@@H]24` was tested, and the growth was -56.8% (active).

tested on: HCT-116 colon; test: as above; conditions: 10 µM unless noted

Point of comparison: `CN(C(=O)CN1C(=O)/C(=C/c2ccco2)SC1=S)C1CCS(=O)(=O)C1` (configuration not stated), growth 96.7%. Against it:
- O=C(CSc1nnc(-c2ccc(-c3nc4ccccc4[nH]3)cc2)o1)Nc1ccc(Br)cc1 — lower, 10.3%
- COc1ccc2c(c1)N=c1c-2cc2c(O)[nH]c(=S)n2c1=O — lower, 28.6%
- CCOc1ccc2[nH]c(=O)c(C(c3nnnn3CC3CCCO3)N3CCN(Cc4ccccc4)CC3)cc2c1 (configuration not stated) — lower, 78%
- N#CC1=C(c2cccs2)Nc2c(c(-c3ccccc3)nn2-c2ccccc2)C12C(=O)Nc1ccc(Cl)cc12 (configuration not stated) — lower, 11.5%
- O=C(NC(=S)N1CCN(c2ncnc3c2cnn3-c2ccccc2)CC1)c1ccc(Br)cc1 — lower, 60.3%
- COc1c(B(O)O)cc(F)cc1-c1nc2ccc3[nH]ncc3c2c2c1COCC2 — lower, 19.8%
- CC1=C(C(=O)Nc2ccccc2)C(c2cccc(Cl)c2Cl)n2c(nc3ccccc32)N1 (configuration not stated) — lower, 29.6%

In the case of `COc1ccc(-c2nc3ccccc3n2CC(=O)N=Nc2c(O)[nH]c3ccc(OC)cc23)cc1`, the growth is reported as 1.32% (active).
